“And” between values parts separate entries of the source, which are not always exact repeats. Equal entries are not always repeated. About 83,000 compounds went through this panel and 20% of them were active in at least one assay; those are over-represented in the sample as a whole.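 Results are percent growth after 48 hours of single-concentration exposure. 100 means growth as in untreated cells, lower positive values show inhibition; negative values down to -100 show cell death.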 The source made the active and inactive calls.

The subject of the first test is NCI/ADR-RES ovarian. In words: NCI-60 one-dose screen, 48 h (100 = growth as untreated, 0 = no growth, -100 = all killed). Conditions: 10 µM. The protocol:
Growth inhibition of the NCI/ADR-RES human […] tumor cell line is measured as a screen for anti-cancer activity. Cells are grown in 96 well plates and exposed to the test compound for 48 hours. Compounds are tested at a single concentration, which is 10^-5 M for most compounds. The reported endpoint is percent growth (GI% or GIPRCNT), where numbers from 0 - 100% represent growth inhibition, and numbers from -100% - 0 represent cell death. For example, a value of 40 represents 60% growth inhibition. A value of 0 means no net growth occurred over the course of the experiment. A value of -40 indicates 40% of cells at the beginning of the experiment died by the end of the experiment. A value of -100 means all cells are dead at the end of the experiment.
NCI-60 Human Tumor Cell Lines Screen was performed using the standard one-dose NCI protocol, which is described in more detail at https://dtp.cancer.gov/discovery_development/nci-60/default.htm.
Compounds with GIPRCNT values below 10 were considered active. Activity score was based on GIPRCNT using the following formula: […]
Score is 0 for GIPRCNT values of 100 or above, 50 for GIPRCNT values of 0, and 100 for GIPRCNT values of -100.
With `CC(=O)/C=C/c1ccc(N(C)Cc2ccc(C(C)(C)C)cc2)cc1`, the growth is 86.1% (inactive).

In the case of `CC(=O)/C=C/c1ccc(OCc2ccc(C(C)(C)C)cc2)cc1`, the growth is 81.1% (inactive).

In the case of `CCN(Cc1ccccc1)c1ccc(/C=C2\COc3ccccc3C2=O)cc1`, the growth is 101% (inactive).

Still in this test, the particulars now being: 10 µM unless noted.
As to `O=C(Nc1ccc(Cl)c(Cl)c1)Nc1ccc(Cl)c(Cl)c1`, the growth was -54.9% (active) and 14.6% (inactive).

As to `Cc1ccc(/C=C2\COc3ccc(O)c(O)c3C2=O)cc1`, the growth is 3.13% (active).

Turning to `CC(=NCc1ccccc1)c1ccc(O)cc1O`, the growth was 98.4% (inactive).

Turning to `O=C(/C=C/c1ccc(Cl)s1)c1ccc(Cl)s1`, the growth is 104% (inactive) and 99.1% (inactive).

For the compound `Cc1ccc(C(=O)Nc2ccc(CN3CCN(C)CC3)c(C(F)(F)F)c2)cc1C#Cc1cnc(N)cc1C#N`, the growth was -27.3% (active).

Regarding `CCCCCCNC(=O)Oc1ccc(/C(=C(/CC)Cc2ccccc2)c2ccc(OCCCN(C)C)cc2)cc1`, the growth is 72.2% (inactive).

Consider `Nc1n[nH]c2cccc(C#Cc3cccc(C(=O)Nc4ccc(CN5CCOCC5)c(C(F)(F)F)c4)c3)c12`, for which the growth is 18.4% (inactive).

Regarding `N#CSc1c[nH]c2ccc(/C=C/C(=O)/C=C(/C=C/c3ccc4[nH]cc(SC#N)c4c3)OB(F)F)cc12`, the growth is 10.9% (inactive).

`O=C(O)C1C2CCC1C(O)C2` (stereo not given): the growth is 96.7% (inactive) and 98.2% (inactive).

`O=C(CCN1CCOCC1)Nc1cccc(-n2cc(-c3ccncc3)c(-c3ccc(Cl)c(O)c3)n2)c1`: the growth is 21.5% (inactive).

`Nc1nc(Cl)nc2c1ncn2C1OC(CO)C(O)C1O` (stereo not given): the growth was 29.6% (inactive) and 40.2% (inactive).

Consider `Nc1ccc(-c2nc3ccc4[nH]ncc4c3c3c2CCCC3)cc1F`, for which the growth was 35.6% (inactive).

`CN1CCN(CCNC(=O)c2cccc(CN3c4cccc5c4C(=Cc4cccnc43)N(C)C5=O)c2)CC1`: the growth is 80.9% (inactive).

As for `COc1ccc(-c2nc(Cl)c3c(C)nn(-c4ccc(F)cc4)c3n2)cc1`, the growth is 112% (inactive).

Consider `CCCCCCCCCCCCCCCCCCn1cc(COc2ccc(C=O)cc2)nn1`, for which the growth was 96.4% (inactive).

Take `N=c1c2c(-c3ccccc3)c(-c3ccccc3)oc2ncn1NC(=O)c1cccnc1`: the growth was 107% (inactive).

In the case of `CN(C)CCN1C(=O)c2c(c3c4ccccc4n4c3c3c2c2ccccc2n3C2CC(O)C(O)C4(C)O2)C1=O` (stereo not given), the growth is 54.5% (inactive).

`Fc1ccc(NC(c2ccc(F)cc2)C2CCN(CCCCc3ccccc3)CC2)cc1` (stereo not given): the growth is 49.5% (inactive).

In the case of `O=C(Cn1cc(CN2CCN(c3ccnc4cc(Cl)ccc34)CC2)nn1)Nc1cccc([N+](=O)[O-])c1`, the growth is 100% (inactive).

Take `CCN1CCN(CC(=O)Nc2nc3ccc(NCc4ccc(C)cc4)cc3s2)CC1`: the growth was 81.8% (inactive).

As for `CCCCn1c(C(=O)c2c[nH]c3ccccc23)n[nH]c1=S`, the growth is 107% (inactive).

On to `CCOC(=O)C(=Cc1ccc(C#N)cc1)C(=O)OCC`, for which the growth is 20.3% (inactive).

On to `CCCCCCCCCCCCCCCC(=O)O[C@@H]1[C@@H](O)[C@@H](O)C([C@H](NC(=O)[C@@H]2C[C@@H](CCC)CN2C)[C@H](C)Cl)O[C@@H]1SC` (stereo not given in full), for which the growth is 112% (inactive).

For the compound `COc1ccc(Nc2ncnc3ccc(-c4cncc(NS(C)(=O)=O)c4)cc23)cc1Cl`, the growth is 86% (inactive).

Regarding `O=C1/C(=C/c2ccc(-c3cccc(C(F)(F)F)c3)o2)SC(=S)N1CCc1ccc(O)cc1`, the growth was 81.7% (inactive).

With `COc1cc(-c2nc(SCCC(C)C)nc(Nc3ccc(F)cc3)c2C#N)cc(OC)c1OC`, the growth is 77.7% (inactive).

On to `COc1cc(Nc2nc3ccccc3cc2C(=O)Nc2ccc(F)c(F)c2)cc(OC)c1OC`, for which the growth is 6.91% (active).

Regarding `Nc1nc(Nc2ccc(F)cc2)nn1C(=O)c1cc(Cl)ccc1Cl`, the growth was 69.1% (inactive).

As to `CCOC(=O)C1=C(C)N=C2SC=C(c3ccc(F)cc3)N2[C@H]1c1cn(-c2ccccc2)nc1-c1ccc(Cl)cc1`, the growth was 105% (inactive).

As to `C=CCNC(=O)Cc1c(-c2ccc(OC)cc2)oc2c(OC)c3c(c(OC)c12)OCO3`, the growth is 98.2% (inactive).

Take `CCN1C(=O)/C(=c2\sc3n(c2=O)C2C(NN=3)N(CC)C(=O)N2CC)c2ccccc21` (stereo not given): the growth was 5.59% (active).

As for `Cc1ccc(S(=O)(=O)Nc2cc(Sc3ccccc3)c(O)c3ccccc23)cc1`, the growth was 5.05% (active).

`CCN(CC)/C([O-])=c1\cccc\c1=C1\N=C(c2ccccc2)N=C1[n+]1ccc(-c2ccccc2)cc1`: the growth was 98.2% (inactive).

On to `Cc1cc2nc(C(Cl)Cl)nc(-c3ccc(Cl)cc3)n2n1`, for which the growth was -6.58% (active).

Staying with this test, now noted: 100 µM.
Regarding `CC(=O)/C=C/c1ccc(N(C)Cc2ccc(C(C)(C)C)cc2)cc1`, the growth was -60.1% (active).

As to `CC(=O)/C=C/c1ccc(OCc2ccc(C(C)(C)C)cc2)cc1`, the growth is 7.42% (active).

As to `CCN(Cc1ccccc1)c1ccc(/C=C2\COc3ccccc3C2=O)cc1`, the growth was 23.4% (inactive).

Values taken from PubChem BioAssay (NCI).
